Among all 220,000 compounds or so, about 2,600 (1.2%) were called active.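 Rule for the calls: active = activation above the mean of all tested compounds plus 3 SD, set per screening run (cut at about 8.8% in these data); inactive = the rest.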 The sample as a whole holds a higher share of actives than the screen did.

For this experiment, the target named is Wee1-like protein kinase (Homo sapiens) (UniProt P30291). The experiment is described as follows: compounds stabilizing Wee1-luciferase fusion – cell-based, HeLa, Wee1K328M-luciferase, luminescence, primary screen (AID 1321).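 Note: cells exposed to compound for 20 h before luminescence read; 0% = DMSO alone and 100% = MG132 at 30 µM.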 As to conditions: HeLa Luc-Wee1K328M stability, at 5 µM, hits give high values, 100% = proteasome inhibitor MG132 effect.
In the case of `O=C(NCc1cccs1)c1ccc(Br)o1`, the reporter increase was -0.94% (inactive).
For the compound `O=P(O)(CN1CCCCCC1)C1Cc2ccccc2C1`, the reporter increase was 2.27% (inactive).
With `COc1ccc(NS(=O)(=O)c2ccc(Oc3c(C#N)cccc3C#N)cc2)cc1`, the reporter increase is -2.73% (inactive).
On to `COc1ccc(NC(=S)NC2CCS(=O)(=O)C2)cc1` (stereo not given), for which the reporter increase is 4.7% (inactive).
Take `CC(=O)c1cccc(CN2CCC(CO)(Cc3ccccc3)CC2)c1`: the reporter increase was -2.2% (inactive).
As for `Cc1cc(CO)nn1-c1ccc([N+](=O)[O-])cc1`, the reporter increase is -1.77% (inactive).
As for `Cc1cc(C)c2c(-n3cccc3)c(NC(=O)OCc3ccccc3)sc2n1`, the reporter increase is -2.38% (inactive).
In the case of `COc1ccccc1NC(=O)c1cc(Cl)nc2ccccc12` it was 0.15% (inactive); in that of `Cc1cccc(C(=O)NC(=S)N2CCN(c3ccc([N+](=O)[O-])cc3)CC2)c1`, -1.67% (inactive); in that of `Cc1cccc(OCC(=O)Nc2ccccc2F)c1`, 12.9% (active).
With `c1cnc(Nc2nc(-c3ccc4ccccc4c3)cs2)nc1`, the reporter increase was -0.11% (inactive).
Regarding `N/C(=N\S(=O)(=O)c1cc(C(F)(F)F)cc(C(F)(F)F)c1)c1cccs1`, the reporter increase is -2.49% (inactive).
In the case of `Cn1c(SCC(=O)c2ccc(F)cc2)nnc1-c1ccccn1`, the reporter increase was -0.76% (inactive).
`Cc1nc(N2CCCCC2)sc1C=O`: the reporter increase was -0.49% (inactive).
Take `O=C(c1ccc(=O)oc1)N1CCC(C(O)(c2ccccc2)c2ccccc2)CC1`: the reporter increase is 4.74% (inactive).
For `Cc1ccc(CN(C)CC(=O)Nc2cccc([N+](=O)[O-])c2)o1`, the reporter increase is 8.93% (active).
On to `CC(C)c1ccc(NC(=S)NC2CC3C=CC2C3)cc1` (stereo not given), for which the reporter increase was 18.5% (active).
Turning to `CCOC(=O)Cc1cc(=O)[nH]c(/N=C(\N)Nc2ccc(OC)cc2)n1`, the reporter increase was 0.86% (inactive).
For `CCCC(=O)Nc1nc2ccc(NC(=O)c3c(F)c(F)c(OC)c(F)c3F)cc2s1`, the reporter increase is 10.8% (active).
In the case of `COc1ccc2oc(=O)c(C(=O)N3CCN(c4ccccc4F)CC3)cc2c1`, the reporter increase was -2.32% (inactive).
In the case of `COc1ccccc1NC(=O)C1=C(C)NC(=O)NC1c1ccc(C)s1` (stereo not given) it was 9.03% (active).
With `O=C(O)[C@@H]1CCCN1c1ncnc2sc3c(c12)CCC3` the figure was 3.81% (inactive).
For `O=C(COc1ccccc1)N1CCN=C1SCc1cccc(F)c1`, the reporter increase was -0.6% (inactive).
For `O=C(CN1CCOCC1)Nc1c(-c2ccccc2)c2cc(Br)ccc2[nH]c1=O`, the reporter increase was -2.5% (inactive).
For `O=C1C2C3C=CC(C3)C2C(=O)N1c1ccc(S(=O)(=O)Nc2nccs2)cc1` (stereo not given), the reporter increase was -1.57% (inactive).
In the case of `CCOC(=O)c1sc(/N=C/C2=C(O)CC(C)(C)CC2=O)c(C(=O)OCC)c1C` it was 0.6% (inactive); in that of `CCOP(=O)(OCC)C(Nc1cccc(C)c1)c1ccc(F)cc1` (stereo not given), 10.8% (active); in that of `COc1cccc(/C=N\Nc2nncc(-c3ccccc3)n2)c1`, 0.25% (inactive).
As to `COc1ccc(CCN2C(=O)N(c3ccc(OC)cc3)C(=O)C2CC(=O)Nc2ccc(OC)cc2)cc1` (stereo not given), the reporter increase is -1.78% (inactive).
With `CCOc1ccccc1C(=O)NCc1ccco1` the figure was -0.54% (inactive); with `COc1ccc(CCN2C(=O)C3CC=C(C)CC3C2=O)cc1OC` (stereo not given), 5.14% (inactive).
Consider `COC(=O)c1cc2c(N)c(C(=O)c3ccc(Cl)cc3)sc2nc1C(OC)OC`, for which the reporter increase was -2.57% (inactive).
With `NNC(=O)c1ccc(COCC(F)(F)C(F)F)cc1`, the reporter increase is 2.09% (inactive).
With `COc1ccc2nc(Nc3nc4ccc(NC(C)=O)cc4s3)sc2c1` the figure was 10.4% (active).
On to `CCOC(=O)CN(C(=O)COc1nc(C)cc(C)c1C#N)c1ccc(Cl)cc1`, for which the reporter increase was -2.18% (inactive).
`CCn1c2ccccc2c2cc(NC(=O)COC(=O)c3ccccc3Br)ccc21`: the reporter increase is 1.86% (inactive).
Take `Cc1cc(C)c(C)c(S(=O)(=O)N[C@@H](C)C(=O)OC(C)C(=O)NC(N)=O)c1C` (stereo not given in full): the reporter increase was -2.95% (inactive).
Consider `CCN(CC(=O)NC1CCS(=O)(=O)C1)S(=O)(=O)c1ccccc1` (stereo not given), for which the reporter increase is -0.95% (inactive).
Take `COCC1CCCN(Cc2nc(-c3ccc4c(c3)OCO4)no2)C1` (stereo not given): the reporter increase was 9.73% (active).
In the case of `O=C(O)c1cccnc1Sc1ncnc2sc3c(c12)CCC3`, the reporter increase was -1.76% (inactive).
Turning to `Cc1ccc(NC(=S)NCc2ccccc2Cl)c(C)c1`, the reporter increase was 4.9% (inactive).
In the case of `COc1ccc(NC(=S)NCCNC(C)=O)cc1` it was 0.16% (inactive).
On to `O=c1[nH]c(SCc2cccc(F)c2)nc2ccccc12`, for which the reporter increase is -1.83% (inactive).
In the case of `O=c1c2ccccc2nnn1CSc1nnnn1-c1ccccc1` it was 9.56% (active); in that of `O=C(O)c1cccc2c1C(=O)N(C1CCCCC1)C2`, -0.13% (inactive).
Consider `CCOC(=O)C1=C(c2ccccc2)NC(=S)NC1c1ccc(Cl)cc1` (stereo not given), for which the reporter increase is 3.7% (inactive).
As to `CCOc1ccc(C2NC(=S)NC3=C2CCc2ccccc23)cc1` (stereo not given), the reporter increase was 3.12% (inactive).
As to `Cc1cccc(NC(=O)/C=C/c2ccc3c(c2)OCO3)n1`, the reporter increase was 9.34% (active).
As to `O=S(=O)(NCc1ccccn1)c1ccc(F)cc1`, the reporter increase was -3.61% (inactive).
Take `CCC(=O)/C=C1\Sc2ccccc2N1CC`: the reporter increase was -1.98% (inactive).
As for `Cc1ccc(COc2ccc(/C=N/NC(=O)CN3CCCCC3)cc2)cc1`, the reporter increase was 22.3% (active).
With `COCC(C)OC(=O)c1c(N)n(CCCN2CCOCC2)c2nc3ccccc3nc12` (stereo not given) the figure was -0.94% (inactive).
`CCc1ccc2oc(-c3ccc(N)cc3)nc2c1`: the reporter increase was 18.6% (active).
In the case of `Cc1[nH][nH]c(=O)c1N=Nc1ccccc1` it was 3.8% (inactive); in that of `CC(=O)NCc1ccc(S(=O)(=O)NC2CCN(Cc3ccccc3)CC2)cc1`, 0.4% (inactive).
For `N#CCC(=O)N/N=C/c1ccc(SCC(=O)Nc2ccccc2)o1`, the reporter increase is -0.66% (inactive).
`CCOC(=O)c1[nH]c(C)c(C(=O)OCC(=O)N2c3ccccc3CC2C)c1C` (stereo not given): the reporter increase was 15.6% (active).
As to `CC(C)(C)c1cc(P(=O)(c2ccccc2)c2ccccc2)ccc1O`, the reporter increase was 0.95% (inactive).
`CN(CCC1CCOCC1)Cc1cn[nH]c1-c1ccc(-c2ccccc2)cc1`: the reporter increase was -2.58% (inactive).
As to `COc1ccc([N+](=O)[O-])cc1N(CC(O)CN(CC(C)C)CC(C)C)S(=O)(=O)c1ccc(C)cc1` (stereo not given), the reporter increase is -0.64% (inactive).
On to `CC(CN1CCOCC1)c1ccccc1` (stereo not given), for which the reporter increase is 11.8% (active).
In the case of `Cn1c2ccccc2c2cc(/C=C(\NC(=O)c3ccccc3)C(=O)NCC(=O)O)ccc21` it was -0.33% (inactive).
Regarding `COc1cccc(-n2c(=S)[nH]c3c(oc4ccccc43)c2=O)c1`, the reporter increase is 5.9% (inactive).
For the compound `Cc1ccc(NC(=S)NC(=O)/C=C/c2ccc(Cl)cc2)cc1`, the reporter increase was 2.86% (inactive).
`COCc1cc(=O)oc2cc(NS(=O)(=O)c3ccc(C)cc3)ccc12`: the reporter increase was 5.18% (inactive).

These data come from PubChem BioAssay AID1321 (The Scripps Research Institute Molecular Screening Center, 2008).
